Source: PubChem BioAssay AID1578 (Sanford-Burnham Center for Chemical Genomics, 2009)
Hit rate of the full screen: of about 290,000 compounds, about 3,000 (1%) were called active. Rule as the data show it: active = inhibition mostly above about 36% (no sharp cut-off); inactive = mostly below about 34%. Only a selection was taken, and actives are over-represented in it overall.

Experiment: NOD1 signaling inhibitors, primary screen, cell-based, luminescence, uHTS (AID 1578);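 also: HEK-293T reporter cells stimulated with the NOD1 agonist gamma-tri-DAP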
Details: NOD1-driven NF-kB luciferase reporter cells, at 4 µM, active compounds read high

Compound | inhibition
COc1ccc(N2CCN(C(=O)CSc3nc4[nH]ncc4c(=O)n3-c3ccc(Br)cc3)CC2)cc1 | 8.7% (inactive)
O=C(Cc1ccc(Cl)cc1)Nc1ccccc1Sc1ccccc1 | -16.9% (inactive)
COc1cc(/C=C2/C(=O)NN(c3ccc(F)cc3)C2=O)cc(Cl)c1O | 12.2% (inactive)
CC1CCCN(c2ncnc3c2cnn3-c2ccccc2)C1 (stereo unspecified) | 0.1% (inactive)
O=c1c2ccccc2cnn1CCOc1ccccc1 | 67.1% (active)
COc1cc(Cl)cc(/C=C/c2ccc3cccc(O)c3n2)c1OC | 8.1% (inactive)
COc1ccc2nccnc2c1[N+](=O)[O-] | -0.6% (inactive)
O=C(Nc1ccc2oc(-c3ccncc3)nc2c1)c1ccc([N+](=O)[O-])o1 | 22.8% (inactive)
Cc1cc(NCc2ccccc2)nc(-c2ccccc2O)n1 | -41.6% (inactive)
Cc1cccc(N=c2oc3cc(O)ccc3cc2C(N)=O)c1 | 44.6% (inactive)
C/C(=N\NC(=O)c1nn(C)cc1Br)c1ccncc1 | -3.7% (inactive)
Cc1ccccc1NC(=O)c1ccc(Nc2c([N+](=O)[O-])cc([N+](=O)[O-])c3ccccc23)cc1 | 76.4% (active)
O=S(=O)(CC(CN1CCCC1)N1CCCC1)c1ccc2ccccc2c1 (stereo unspecified) | 51.2% (active)
CN(C)c1nc2ncn(Cc3ccccc3)c2c(=O)[nH]1 | 5.2% (inactive)
CCOc1ccc(NC(=O)CCNC(=O)Cn2ccc3ccccc3c2=O)cc1 | -20.7% (inactive)
O=C(N/N=C/c1ccc(Cl)cc1)c1sccc1OCc1ccc(F)cc1 | -25.8% (inactive)
CCOc1ccccc1C(=O)N/N=C/c1ccoc1 | -17.7% (inactive)
CCCOC(=O)c1cc(=O)[nH]c2ccccc12 | -5.2% (inactive)
COc1ccc(C(=O)/C=C/C(=O)N(Cc2ccc(F)cc2)C(C(=O)NC2CCCCC2)c2ccncc2)c(O)c1 (stereo unspecified) | -6.1% (inactive)
N#C/C(=C\c1ccc(OCc2ccccc2)cc1)C(=O)Nc1nc2c(s1)CCN(Cc1ccccc1)C2 | -24.8% (inactive)
Cc1ccc(-n2c(SCC(=O)N3CCCCC3)nc(O)c(Cc3ccccc3)c2=O)cc1 | -18.9% (inactive)
COc1ccc(-c2cc(=O)oc3cc(OCC(C)=O)ccc23)cc1 | -12.9% (inactive)
O=[N+]([O-])c1ccc(COc2ccc(-c3[nH]ncc3-c3ccc(Cl)cc3)c(O)c2)cc1 | 5.4% (inactive)
COc1ccc(OC)c(NC(=O)c2cc(-c3cc(C)ccc3O)n[nH]2)c1 | 3.5% (inactive)

Compound | inhibition
COc1ccc(C(C)=O)cc1CSc1ncccn1 | -32.9% (inactive)
Cc1cc(N=CC2=C(O)CC(C)(C)CC2=O)no1 | 13.1% (inactive)
COc1ccc(NC(=O)c2ccc(S(=O)(=O)N(C)C)cc2)cc1 | -41.1% (inactive)
Cc1ccc(S(=O)(=O)NC(CN2CCOCC2)=NCCNS(=O)(=O)c2ccccc2)cc1 | 31.6% (inactive)
COc1ccc(-n2cc(CNC3CCN(C)CC3)c(-c3cccc(F)c3)n2)cc1 | 14.5% (inactive)
O=C(CNc1ccccc1)N/N=C/c1c(O)ccc2ccccc12 | -10.9% (inactive)
CCCCCN1C=CC(=C2C(=O)c3ccccc3C2=O)C=C1 | 93.3% (active)
O=C(CSc1nc2ccccc2s1)c1ccc(O)cc1O | 0.6% (inactive)
Cc1cc(C(=O)CSc2nnc(-c3ccco3)o2)c(C)n1Cc1ccco1 | 3.1% (inactive)
CCCS(=O)(=O)N1CCC(C(=O)c2cccc(C(F)(F)F)c2)CC1 | -5.7% (inactive)
CCC(C)NC(=O)Nc1ccc(Br)cc1 (stereo unspecified) | -16% (inactive)
CC(=O)NC(Cc1ccc(C)cc1)C(=O)NC1CCN(C(=O)c2ccc([N+](=O)[O-])cc2)CC1 (stereo unspecified) | -4.9% (inactive)
C=CCSc1nc2sc3c(c2c(=O)[nH]1)CC(C)(CC)OC3 (stereo unspecified) | -17.8% (inactive)
COc1ccc(CCNC(=O)CSc2nnc(CNC(=O)c3ccccc3F)o2)cc1OC | -6.3% (inactive)
Cc1ccc(CN2C3CCCC2CC(NC(=O)c2ccc(F)cc2)C3)cc1 (stereo unspecified) | -0.1% (inactive)
COc1cccc2c1C(CO)N1C(C#N)C3CC(C(=O)O)C(C1C2)N3C (stereo unspecified) | 102% (active)
COc1cc(Cl)c(C)cc1NC(=O)c1ccc(NS(=O)(=O)c2ccc(F)c(F)c2)cc1 | 14.5% (inactive)
O=C(Nc1sc2c(c1C(=O)O)CCCCC2)c1ccccc1 | 43.3% (inactive)
COc1ccc(CNC(=O)Cn2cncn2)cc1OC | -12.9% (inactive)
Cc1ccc(C(=O)Nc2cccc(C(F)(F)F)c2)cc1Nc1ccccn1 | -7.5% (inactive)
C/C(=N\NC(=O)c1ccncc1)c1ccc(NC(=O)c2ccc(Cl)cc2)cc1 | 7% (inactive)
COc1ccc(C(=O)NC(CC(=O)O)c2cc([N+](=O)[O-])ccc2Cl)c(SC)c1 (stereo unspecified) | -14.4% (inactive)
N#C/C(=C/c1ccc(Sc2nc3ccccc3[nH]2)o1)c1cccc(F)c1 | 76.3% (active)
Fc1ccc(NC(=S)NCc2cccnc2)cc1 | -21.1% (inactive)

Compound | inhibition
COc1ccc(/C=C/c2nc3ccccc3n2C)cc1 | 74.4% (active)
N#Cc1ccc(-c2nc3cc(C#N)c(C#N)cc3nc2-c2ccccc2)cc1C#N | 48.5% (active)
COc1ccc(NC(=O)NC2(C(=O)N3CCCCCC3)CCCCC2)cc1 | -9.8% (inactive)
O=C(N/N=C/c1coc2ccc(Cl)cc2c1=O)c1cc(O)cc(O)c1 | 31.6% (inactive)
Cc1c(O)nc(SCC(=O)Nc2nccs2)n(-c2ccccc2F)c1=O | -42.1% (inactive)
CCOC(=O)C1=C(CSc2nc3ccccc3s2)NC(=O)NC1c1cccc([N+](=O)[O-])c1 (stereo unspecified) | 32.6% (inactive)
Cc1ccc(C(=O)NCCn2cc(SCC(=O)Nc3cc(C)on3)c3ccccc32)cc1 | -10.3% (inactive)
Cc1c(C)c2ccc(OCC(=O)NC(Cc3ccc(Cl)cc3)C(=O)O)cc2oc1=O (stereo unspecified) | -25% (inactive)
CC1CCc2nc(NC(=O)Cc3cccs3)sc2C1 (stereo unspecified) | -17.9% (inactive)
COc1ccc2c(c1)c1nc3n(c(=O)c1n2CC(=O)Nc1ccccc1)CCS3 | -17.5% (inactive)
O=C(O)C(Cc1ccccc1)N1C(=O)/C(=C/c2cccs2)SC1=S (stereo unspecified) | 3% (inactive)
Cc1ccc(Nc2nc(-c3cccs3)cs2)nc1 | 46% (active)
Cc1ccc2cccc(OCc3ccccc3)c2n1 | -0.7% (inactive)
Cc1cc(/C=C2/SC(=S)N(c3ccc([N+](=O)[O-])cc3)C2=O)c(C)n1-c1cccnc1 | 74.8% (active)
Cc1cc(SCC(N)=O)nc(SCC(=O)c2ccccc2)n1 | 28.1% (inactive)
COc1ccc(OC)c(-c2cc(C3CCN(c4cc(Cl)nc(N)n4)CC3)[nH]n2)c1 | 56.3% (active)
COc1ccc(-n2c(Cc3cccn3C)nnc2SCC(=O)Nc2ccccc2C)cc1 | 57% (active)
CCNC(=O)COC(=O)c1cc(-c2ccccc2)nn1-c1ccccc1 | -16.6% (inactive)
CN(c1ccccc1)c1ccc(/C=C/[N+](=O)[O-])cc1 | 105% (active)
COc1ccc(CCNc2oc(Cc3ccccc3)nc2C#N)cc1OC | 25.6% (inactive)
COc1ccc2cc(C#N)c(N3CCOCC3)nc2c1 | 2.7% (inactive)
C=CCN(Cc1cc(OC)ccc1OC)S(=O)(=O)N(C)C | 3.4% (inactive)
COc1ccc(NC(=S)Nc2ccccn2)cc1 | 6.6% (inactive)
CCn1c(SCC(=O)N/N=C(\C)c2ccco2)nnc1-c1ccccc1 | -25.7% (inactive)

Compound | inhibition
CCCNC(=O)c1ccc(S(=O)(=O)c2ccc(OC)cc2)c([N+](=O)[O-])c1 | 63.9% (active)
Cc1cccc(Nc2nc(N)nc(CN3CCN(C)CC3)n2)c1 | -6.7% (inactive)
C=CCn1c2ccccc2c2nnc(SCCN3CCCCC3)nc21 | 33.2% (inactive)
CCOC(=O)Cn1c(=O)oc2cc(S(=O)(=O)N(C)c3ccc(OC)cc3)ccc21 | 3.5% (inactive)
CCCCOc1ccccc1/C=N/NC(=O)CC#N | -26.1% (inactive)
O=c1[nH]c(/C(Cl)=C/c2c(F)cccc2Cl)nc2cc(Cl)ccc12 | 25.9% (inactive)
CCOC(=O)Cc1csc(NC(=O)c2sc3nc4cc(C)ccc4cc3c2N)n1 | -55.6% (inactive)
COc1cccc(-c2nc(C(=O)NCC3CCCO3)cc3c2[nH]c2ccccc23)c1 (stereo unspecified) | 51.4% (inactive)
Cc1cc(C)c2c(N)c(C(=O)Nc3ncc(C)s3)sc2n1 | 92.5% (active)
COCCCNC(=O)CNC(=O)c1cn(-c2ccccc2OC)c(=O)c2ccccc12 | -30.6% (inactive)
COc1cc(C(=O)NCCNC(=O)c2cc(OC)c(C)c(OC)c2)cc(OC)c1C | -45.1% (inactive)
COc1ccc2c(c1)C(=O)CC(c1ccccc1F)O2 (stereo unspecified) | 5.9% (inactive)
N#Cc1ccc(OCC(O)CS(=O)(=O)c2ccccc2)cc1 (stereo unspecified) | -22.8% (inactive)
O=C(COc1ccc(Cl)cc1Cl)NC(=S)N1CCCc2ccccc21 | 28.6% (inactive)
C/C(N)=C(/C#N)C(=O)COC(=O)CC12CC3CC(CC(C3)C1)C2 | 14.9% (inactive)
O=C(NCCc1csc(-c2ccccc2)n1)c1ccccc1F | 28.3% (active)
O=C(NC1CCCC1)C(c1ccc(F)cc1)N(C(=O)c1csnn1)c1ccccc1 (stereo unspecified) | -27.7% (inactive)
CNc1ccccc1C(=O)OCC(C)=O | -41.6% (inactive)
O=[N+]([O-])c1cccc(-c2nc3ccccc3s/c2=N/O)c1 | 2.3% (inactive)
COCc1cc(C)nc(N2CCCCC2)c1C#N | -7.1% (inactive)
CS(=O)(=O)N1CCN(c2ccccc2NC(=O)c2ccc(-c3ccc(Br)cc3)o2)CC1 | -21.7% (inactive)
COc1ccc(/C=C(\NC(=O)c2ccc(Cl)cc2)C(=O)NCCCn2ccnc2)cc1OC | 18.2% (inactive)
CC(C1CC1)N(Cc1ccccc1)C(=S)Nc1ccccc1Cl (stereo unspecified) | -9.7% (inactive)
Cc1ccc(C(=O)COC(=O)CCC(=O)Nc2cc(Cl)ccc2Cl)cc1[N+](=O)[O-] | 7.9% (inactive)
